Compound activity from PubChem.
A selection: hits, their analogues and other compounds. The true share with any hit is near 3.7%.
TCR act: Activators of T cell receptors: qHTS campaign. primary human leukocytes, anti-CD3, IL-2 HTRF, 48 h. Potency, µM (series often up to 9.22 µM), most hits filed as activators. 330,000 tested, under 10 active. AID 504894, 2011
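Compounds are tested in HTS on primary human leukocytes co-incubated with a-CD3 beads for 48 hr. IL-2 output is measured by time-resolved FRET.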
Nrf2 activator: qHTS of Nrf2 Activators | AREc32 ARE-luciferase reporter (MCF7-derived line), luminescence, 24 h | Potency, µM (series often up to 46.1 µM), hits mostly activators | 0.31% of 410,000 active | AID 624171, 2012; further: nearly all actives have a fitted effect of over 65% in size
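Steps: seed AREc32_Fluc cells (1000/well, 5% FBS OPTI-MEM); incubate overnight at 37 deg C; add 23 nL compound; incubate 24 hr; add Steady-Glo; hold 30 min RT; read luminescence.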
ClpP mod: qHTS Assay for Activators of ClpP | 1.9% of 340,000 active | purified B. subtilis ClpP, FRET peptide cleavage, 20 min | AID 651965, 2013 | Potency, µM (doses to about 57.5 µM); active means well fitted falling curve with a large enough effect; inconclusive means small, poorly fitted or top-dose-only effect; inactive means no such curve, though single readings can be large or run the other way; further: the source files actives as falling curves though it sought activators and does not explain the sign; nearly all actives have a fitted effect of over 65% in size
Target sequence (P80244 whole entry, looked up): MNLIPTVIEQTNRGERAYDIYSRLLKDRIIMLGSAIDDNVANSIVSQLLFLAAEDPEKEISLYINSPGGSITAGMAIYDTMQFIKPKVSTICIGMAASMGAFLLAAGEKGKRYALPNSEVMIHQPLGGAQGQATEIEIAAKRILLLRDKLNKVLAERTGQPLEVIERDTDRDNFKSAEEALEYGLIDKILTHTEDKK
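Buffer: 100 mM Tris/HCl pH8, 100 mM KCl, 0.05% low protease BSA, 2.5% glycerol, 0.01% Tween-20. ClpP 10 microg/mL final; 20 min RT; delta FRET normalized to ADEP and DMSO controls.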
A549 tox: Nrf2 qHTS screen for inhibitors: counterscreen for cytotoxicity. A549 ARE-Fluc cells, CellTiter-Fluor viability, 18-24 h. 0.16% of 390,000 active. Potency, µM (highest dose often 46 µM), actives largely listed as inhibitors. AID 504648, 2011
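A549 ARE_Fluc cells in 5% FBS OPTI-MEM were exposed to compounds in concentration-response for 18-24 h at 37 deg C. Viability was read by CellTiter-Fluor fluorescence (Ex 405/Em 525) after 30 min, before the luciferase read.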
Nrf2 block: Nrf2 qHTS screen for inhibitors | A549 ARE-Fluc reporter, luciferase luminescence, 18-24 h | Potency, µM (highest dose often 46 µM), hits mostly inhibitors | 2.1% of 360,000 active | AID 504444, 2011; further: nearly all actives have a fitted effect of over 60% in size
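Cells were seeded and rested 2 h, then exposed to compounds for 18-24 h. CellTiter-Fluor was read first as a viability measure. BugLite was added 15 min before the final luminescent read of ARE-luciferase activity in A549 cells.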
miR-21 act: qHTS Assay for Modulators of miRNAs and/orActivators of miR-21 | HeLa miR-21 FLuc reporter, luciferase, 48 h | Potency, µM (doses to about 38.3 µM), most hits filed as activators | 340,000 tested, under 10 active | AID 2288, 2010;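 further: miR-21 action dims this reporter so a rising signal means less miR-21 action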
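Using DMEM plus 10% FBS, HeLa miR-21-FLuc cells are incubated with test compounds (final up to about 40uM) for 48 hours; firefly luciferase signal is then imaged following reagent-mediated lysis.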
Hits are given with their value; [ ] = another dose, or the depositor's remark. Unless noted, the call rests on the fitted dose curve; in most records, active means well fitted curve in the direction sought with a large enough effect; inconclusive means small, poorly fitted or top-dose-only effect, or another doubt; inactive means no such curve, though single readings can be large; an effect the other way counts as inactive or inconclusive.

CCOc1cccc(/C=C2\NC(=S)N(c3ccccc3)C2=O)c1O was read as TCR act inactive, Nrf2 activator 11µM, ClpP mod inactive, A549 tox inactive, Nrf2 block inactive and miR-21 act inactive.
COc1ccc(NC(=O)c2oc3ccccc3c2NC(=O)c2ccco2)cc1 was read as TCR act inactive, Nrf2 activator inactive, ClpP mod inactive, A549 tox inactive, Nrf2 block 1.64µM and miR-21 act inactive.
Screening CC(=O)NC1=C(C#N)CCC1 returned ClpP mod inactive.
CCOC(=O)Cc1cc(C(=O)Nc2ccc(Br)cc2)sc1-c1ccc(C)cc1 was read as Nrf2 activator inactive, ClpP mod 22µM, A549 tox inactive, Nrf2 block inactive and miR-21 act inactive.
`O/N=C/c1cc(Br)cs1` gave TCR act inactive, Nrf2 activator inactive, ClpP mod inactive, A549 tox inactive, Nrf2 block inactive and miR-21 act inactive.
`COc1ccc(NC(=O)c2ccc(COc3ccccc3OC)o2)cc1OC` gave TCR act inactive, Nrf2 activator inactive, ClpP mod inactive, A549 tox inactive, Nrf2 block inactive and miR-21 act inactive.
O=C(Nc1ccc(Cl)cc1Cl)c1ccc(Br)o1 was read as TCR act inactive, Nrf2 activator inactive, ClpP mod inactive, A549 tox inactive, Nrf2 block inconclusive and miR-21 act inactive.
`O=C(OC1CCCCC1=O)c1cccc(S(=O)(=O)N2CCOCC2)c1` (stereo unspecified) gave TCR act inactive, Nrf2 activator inactive, ClpP mod inactive, A549 tox inactive and Nrf2 block inactive.
Screening COc1ccc(CCC(=O)NNC(=O)c2ccccn2)cc1OC returned TCR act inactive, Nrf2 activator inactive, ClpP mod inactive, A549 tox inactive and Nrf2 block inactive.
CC1=C(C(=O)OC2CCCCCC2)C(c2cccc(Cl)c2)CC(=O)N1 (stereo unspecified) was read as Nrf2 activator inactive, ClpP mod inactive, A549 tox inactive, Nrf2 block 16µM and miR-21 act inactive.
COc1ccc(CNCc2ccc(C)cc2)c(OC)c1 was read as TCR act inactive, Nrf2 activator inactive, ClpP mod inactive, A549 tox inactive, Nrf2 block inactive and miR-21 act inactive.
CCS(=O)(=O)c1ncc(Cl)c(C(=O)N(Cc2ccccc2)c2ccc(OC)cc2)n1 was read as Nrf2 activator inconclusive, ClpP mod inactive, A549 tox inconclusive, Nrf2 block 23µM and miR-21 act inconclusive.
Screening CC(C)(C)C(=O)Nc1ccc(N2CCN(c3ccc(C(F)(F)F)cn3)CC2)nc1 returned TCR act inactive, Nrf2 activator inactive, A549 tox inactive, Nrf2 block inconclusive and miR-21 act inactive.
Screening c1ccc(-n2c(-c3ccncc3)nnc2-c2ccco2)cc1 returned TCR act inactive, Nrf2 activator inactive, ClpP mod inconclusive, A549 tox inactive, Nrf2 block inactive and miR-21 act inactive.
`Cc1ccc(-c2nc(CSCC(=O)N3CCN(C(=O)c4ccco4)CC3)c(C)o2)cc1` gave TCR act inactive, Nrf2 activator inactive, ClpP mod inactive, A549 tox inactive, Nrf2 block inactive and miR-21 act inactive.
COc1cc2c(cc1OC)CN(C(=O)C(CCSC)NS(=O)(=O)c1ccc(C)cc1)CC2 (stereo unspecified) was read as TCR act inactive, Nrf2 activator inactive, A549 tox inactive, Nrf2 block inactive and miR-21 act inactive.
COc1ccc(-c2nc(CSCC(=O)NCCc3ccc(C)cc3)c(C)o2)cc1OC was read as Nrf2 activator inactive, ClpP mod 31.6µM, A549 tox inactive, Nrf2 block inconclusive and miR-21 act inactive.
`Cc1ccc(C)c(NC(=S)NNC(=O)c2csc3c2CCC(C)C3)c1` (stereo unspecified) gave TCR act inactive, Nrf2 activator inactive, ClpP mod inactive, A549 tox inconclusive, Nrf2 block 21µM and miR-21 act inactive.
Screening CCOc1cccc(C2CC(=O)Nc3cc4c(cc32)OCCO4)c1 (stereo unspecified) returned Nrf2 activator inactive, ClpP mod inactive, A549 tox inactive, Nrf2 block 15µM and miR-21 act inactive.
Cc1ccc(CNc2cc(-c3nn4c(C)nnc4s3)ccc2C)s1 was read as TCR act inactive, Nrf2 activator inactive, ClpP mod inactive, A549 tox inactive, Nrf2 block 16µM and miR-21 act inactive.
For Cc1sc(NC(=O)Cn2[nH]c(=O)c3ccccc3c2=O)nc1-c1ccccc1 the results were TCR act inactive, Nrf2 activator inactive[9.22 µM], ClpP mod inactive, A549 tox inactive, Nrf2 block 16µM and miR-21 act inactive.
Screening O=C1OCC(c2ccc(Cl)s2)=C1c1ccccc1[N+](=O)[O-] returned TCR act inactive, Nrf2 activator inactive, A549 tox inactive, Nrf2 block inactive and miR-21 act inactive.
For CCOc1nc(-c2ccc(Cl)cc2Cl)ccc1C#N the results were TCR act inactive, Nrf2 activator inactive, ClpP mod inactive, A549 tox inactive, Nrf2 block inactive and miR-21 act inactive.
`CC(C)(C)NC(=O)C(c1ccncc1)N(Cc1cccs1)C(=O)Cn1nnc(-c2ccc(F)cc2)n1` (stereo unspecified) gave TCR act inactive, Nrf2 activator inactive, ClpP mod inactive, A549 tox inactive, Nrf2 block 9.2µM and miR-21 act inactive.
Screening Cc1cc(C)c(-c2csc(Cc3nc(-c4cc5ccccc5oc4=O)cs3)n2)cc1C returned TCR act inactive, Nrf2 activator inactive, ClpP mod inactive, A549 tox inactive, Nrf2 block inconclusive and miR-21 act inactive.
Screening CS(=O)(=O)Nc1ccc(N2CCN(c3ccc(C(F)(F)F)cn3)CC2)nc1 returned TCR act inactive, Nrf2 activator inactive, ClpP mod inactive, A549 tox inactive, Nrf2 block 7.3µM and miR-21 act inactive.
`N#Cc1ccccc1CN1C(=O)NC2(CCCCCC2)C1=O` gave TCR act inactive, Nrf2 activator inactive, ClpP mod inactive, A549 tox inactive, Nrf2 block inactive and miR-21 act inactive.
Screening CCOc1ccc(C(=O)Oc2c(Sc3ccccc3)c(C)nn2C(C)(C)C)cc1OCC returned Nrf2 activator inactive, ClpP mod inactive, A549 tox inactive, Nrf2 block inactive[9.27 µM] and miR-21 act inactive.
Screening COc1cccc(CNC(=O)CN2CCC(c3nc4ccc(C)cc4[nH]3)CC2)c1 returned TCR act inactive, Nrf2 activator inactive, ClpP mod inactive, A549 tox inactive, Nrf2 block 16µM and miR-21 act inactive.
